Measurements from the supplement of paper PMC9262897, “Low-cost anti-mycobacterial drug discovery using engineered E. coli” (Nature Communications, 2022).
Where a name gives a salt, the structure may show the parent alone. ± gives the standard deviation of the averaged measurements.

System: E. coli TESEC Mtb Alr
Assay: growth (OD600 after 10 h); higher = more growth (less inhibition)
Settings: compound 0.1 mM
Description: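 TESEC Mtb Alr E. coli, or the Alr+ wild-type control, in 384-well plates with Prestwick library compounds at 0.1 mM and 1% DMSO, across arabinose induction levels of 1E3 to 1E7 nM. Growth is read as OD600 after 10 h at 37 °C in triplicate biological replicates.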

[1] = arabinose 1000 nM, raw OD600 reference: median of DMSO wells 0.294, cell-free background 0.041
[2] = arabinose 10000 nM, raw OD600 reference: median of DMSO wells 0.264, cell-free background 0.041
[3] = arabinose 100000 nM, raw OD600 reference: median of DMSO wells 0.201, cell-free background 0.041
[4] = arabinose 1000000 nM, raw OD600 reference: median of DMSO wells 0.193, cell-free background 0.041
[5] = arabinose 10000000 nM, raw OD600 reference: median of DMSO wells 0.146, cell-free background 0.041

Structure (SMILES)	growth [1]	growth [2]	growth [3]	growth [4]	growth [5]
CC(=O)[C@@]12O[C@](C)(c3ccccc3)O[C@@H]1C[C@H]1[C@@H]3CCC4=CC(=O)CC[C@]4(C)[C@H]3CC[C@@]12C [Algestone acetophenide]	0.323 ± 0.053	0.265 ± 0.029	0.173 ± 0.031	0.115 ± 0.0061	0.211 ± 0.0087
c1ccc2c(CC3=NCCN3)cccc2c1 [Naphazoline hydrochloride]	0.26 ± 0.032	0.268 ± 0.0057	0.191 ± 0.019	0.189 ± 0.0029	0.147 ± 0.0052
OC(Cn1cncn1)(Cn1cncn1)c1ccc(F)cc1F [Fluconazole]	0.29 ± 0.005	0.276 ± 0.0067	0.187 ± 0.029	0.211 ± 0.0083	0.14 ± 0.0056
CC(=O)O[C@H]1C[C@@H]2CC[C@@H]3[C@H](CC[C@@]4(C)[C@H]3C[C@H]([N+]3(C)CCCCC3)[C@@H]4OC(C)=O)[C@@]2(C)C[C@@H]1N1CCCCC1 [Vecuronium bromide]	0.0791 ± 0.0015	0.0482 ± 0.00074	0.07643 ± 0.00021	0.0518 ± 0.0023	0.07727 ± 0.00072
Nc1ccn([C@H]2CC[C@@H](CO)O2)c(=O)n1 [Zalcitabine]	0.2977 ± 0.0013	0.279 ± 0.014	0.198 ± 0.035	0.172 ± 0.0063	0.1518 ± 0.00067
O=c1[nH]c(=O)n([C@H]2C[C@H](O)[C@@H](CO)O2)cc1I [Idoxuridine]	0.285 ± 0.0078	0.268 ± 0.012	0.206 ± 0.0098	0.203 ± 0.0061	0.15 ± 0.0075
CCOC(=O)[C@H](CCc1ccccc1)N[C@H]1CCc2ccccc2N(CC(=O)O)C1=O [Benazepril HCl]	0.044 ± 0.0065	0.0504 ± 0.011	0.253 ± 0.023	0.173 ± 0.0047	0.1615 ± 0.0012
NS(=O)(=O)c1cc2c(cc1Cl)NC(CC1CCCC1)NS2(=O)=O (stereo not given) [Cyclopenthiazide]	0.278 ± 0.0078	0.2543 ± 0.0017	0.273 ± 0.013	0.191 ± 0.0034	0.143 ± 0.0052
